The whole screen tested about 1,200 compounds, of which about 620 (52%) were called active.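 How the source made its calls: active means every separate test run was called active for a drop in luminescence, with AC50 within twice the top valid dose (actives reach about 71 µM in these data); inconclusive means the separate test runs disagree in their calls; inactive means all runs inactive, including signal change in the wrong direction.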 So high a share suggests a set chosen from earlier hits. A selection follows.
Experiment: AlphaScreen signal interference compounds, dose response, artefact control for ARNT-TACC3 interaction inhibitor project, biochemical, luminescence, cherry-pick (AID 651705)
Settings: His-ARNT PASB-GST AlphaScreen artifact counter-screen; series mostly up to 68 µM
For `C/C(=N\NC(=O)Cc1ccc(Cl)cc1)c1ccccn1`, the AC50 was 59.3 µM (active). In the case of `C[C@@H]1CN([C@@H](C)CO)C(=O)c2cc(NS(=O)(=O)c3cccs3)ccc2O[C@H]1CN(C)CC1CCCCC1`, the AC50 is reported as “inactive”. For `CCN(CC)CCOc1ccc2c(c1)C(=NNC(=O)c1ccccn1)c1cc(OCCN(CC)CC)ccc1-2`, the AC50 was 69.6 µM (active). In the case of `CC(NC(=O)c1ccco1)C(=O)Nc1nc(-c2ccccn2)cs1` (stereo unspecified), the AC50 is reported as 31.7 µM (active). In the case of `Oc1cccc(/C=N/Nc2ccc(Cl)nn2)c1O`, the AC50 is reported as 10.2 µM (active). In the case of `Cc1ccc(NC(=O)c2cc(-c3ccccc3)on2)cn1`, the AC50 is reported as “inactive”. For `O=C(Nc1cnc2ccccc2c1)c1cc(-c2ccccc2)on1`, the AC50 was “inactive”. For `CCOC(=O)N1CCN(C(c2cccnc2)c2ccc3cccnc3c2O)CC1` (stereo unspecified), the AC50 was 18 µM (active). In the case of `CCN(/N=C/c1ccccc1)c1cc(=O)n(C)c(=O)[nH]1`, the AC50 is reported as “inactive”. In the case of `CCn1cc(/C=C2/SC(=S)NC2=O)c(C)n1`, the AC50 is reported as “inactive”. In the case of `O=C(NCCCn1ccnc1)c1cc(-c2ccccc2)on1`, the AC50 is reported as “inactive”. For `O=S(=O)(N[C@@H]1CC[C@@H](CCn2cc(-c3ccccn3)nn2)O[C@@H]1CO)c1cccc(Cl)c1`, the AC50 was 41.9 µM (active). In the case of `CC(C(=O)Nc1ccc(O)c(C(=O)O)c1)N1C(=O)/C(=C/c2cccs2)SC1=S` (stereo unspecified), the AC50 is reported as “inactive”. In the case of `CCOc1cc(N2CCOCC2)c(OCC)cc1NC(=O)COc1cccc2cccnc12`, the AC50 is reported as 36.5 µM (active). For `CN(c1ccc(C(=O)N2CCc3ccccc3C2)cc1)S(C)(=O)=O`, the AC50 was “inactive”. For `COc1ccccc1Nc1nc(N)nc(CN(C)C2CCCCC2)n1`, the AC50 was “inactive”. In the case of `O=C(CN1C(=O)COc2ccccc21)Nc1ccc(F)cc1`, the AC50 is reported as 13.5 µM (active). In the case of `c1ccc(-c2nnc(-c3ccccn3)nc2Nc2nc3ccccc3s2)cc1`, the AC50 is reported as 1.9 µM (active). In the case of `Cc1c(CC(=O)NCCCCCC(=O)O)c(=O)oc2cc3occ(-c4ccccc4)c3cc12`, the AC50 is reported as “inactive”. With `Cc1c(CC(=O)NCC(=O)NCC(=O)O)c(=O)oc2cc3oc4c(c3cc12)CCCC4` the AC50 was “inactive”. For `O=C(CN1C(=O)C2C3C=CC(C3)C2C1=O)Nc1nc(-c2ccccn2)cs1` (stereo unspecified), the AC50 was 47.6 µM (active). In the case of `O=C(COc1ccccc1F)Nc1nc(-c2ccccn2)cs1`, the AC50 is reported as 54.1 µM (active). With `Cc1c(NC(=O)CSc2cccc3cccnc23)c(=O)n(-c2ccccc2)n1C` the AC50 was 32.1 µM (active). For `O=C1c2cccc3cccc(c23)C(=O)N1CCCCCc1n[nH]c(=S)o1`, the AC50 was “inactive”. In the case of `O=C(N[C@@H]1CC[C@H](CCn2cc(-c3ccccn3)nn2)O[C@@H]1CO)c1ccccc1`, the AC50 is reported as 37.6 µM (active). For `Cc1ccc(S(=O)(=O)n2oc(=O)c(C3CCCCC3)c2N)cc1`, the AC50 was 42.3 µM (active). For `Oc1c(CN2CCN(c3ccc(F)cc3)CC2)cc(Cl)c2cccnc12`, the AC50 was 10.2 µM (active). In the case of `COc1ccc(Cc2nnc(N/N=C/c3ccccc3O)[nH]c2=O)cc1OC`, the AC50 is reported as 6.44 µM (active). With `COc1cc(C2C(C#N)=C(N)Oc3n[nH]c(-c4ccccn4)c32)cc(OC)c1OC` (stereo unspecified) the AC50 was “inactive”. With `CC[C@]1(O)CC2CN(CCc3c([nH]c4ccccc34)[C@@](C(=O)OC)(c3cc4c(cc3OC)N(C=O)[C@H]3[C@@](O)(C(=O)OC)[C@H](OC(C)=O)[C@]5(CC)C=CCN6CC[C@]43[C@@H]65)C2)C1` (stereo partly specified) the AC50 was “inactive”. With `Cn1c(-c2ccccc2)cnc1NC(=O)c1cc(-c2ccccc2)on1` the AC50 was 40.5 µM (active). In the case of `COCCNC(=O)Cn1cc(C(=O)c2cccs2)c2ccccc21`, the AC50 is reported as “inactive”. For `O=C(CSc1ccc(-c2ccccn2)nn1)Nc1ccccc1`, the AC50 was 10.4 µM (active). In the case of `CC(=O)/C(=N\Nc1ccc(Cl)cc1Cl)Sc1cccc2cccnc12`, the AC50 is reported as 7.85 µM (active). For `CCN(CC)c1ccc(/C=N/NC(=O)c2cnccn2)c(O)c1`, the AC50 was “inactive”. With `Cn1c(=NC(=O)c2cnccn2)sc2ccccc21` the AC50 was “inactive”. For `CCN1CCN(C(c2cccnc2)c2cc(Cl)c3cccnc3c2O)CC1` (stereo unspecified), the AC50 was 23.8 µM (active). For `CCOC(=O)c1ccc(Nc2cc3ccccc3c(=O)[nH]2)cc1`, the AC50 was “inactive”. For `c1ccc(-c2cn3c(n2)CCc2ccc4cccnc4c2-3)cc1`, the AC50 was “inactive”. For `Cc1ccccc1CSc1nnc(-c2ccccn2)n1N`, the AC50 was “inactive”. In the case of `COc1ccc2ccccc2c1CNCc1ccccn1`, the AC50 is reported as “inactive”. For `Oc1ccc(Br)cc1/C=N/Nc1ccccn1`, the AC50 was 56.5 µM (active). With `O=S(=O)(c1ccccc1)N1C[C@@H]2[C@H](c3ccccc31)[C@H](CO)N2Cc1ccccn1` the AC50 was 65.5 µM (active). In the case of `CCN(C(=O)Cc1nc(N)n[nH]1)C1(C(=O)Nc2ccccc2)CCCCC1`, the AC50 is reported as “inactive”. In the case of `C[C@@H]1CN([C@H](C)CO)C(=O)Cc2cc(NC(=O)Nc3cccc4ccccc34)ccc2O[C@@H]1CN(C)Cc1ccc(C(=O)O)cc1`, the AC50 is reported as “inactive”. In the case of `COC(=O)CC1=NN(c2nc(C)cc(C)n2)C(=O)C1`, the AC50 is reported as “inactive”.

Source: PubChem BioAssay AID651705 (Broad Institute, 2012)
